Measured potencies and affinities stand elsewhere. Records with an inconclusive call do not appear. Calls of active or inactive are those of the source.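 Rule for the calls: active = samples whose fitted half-maximal inhibition concentration is no more than ten times the top valid dose tested; inconclusive = flat response between -70 and -30, or invalid curve fit; inactive = flat within 30 of zero, potency above limit, or signal rising.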

The target of the assay is Trypsin (Sus scrofa) (UniProt P00761). Nature of the assay: trypsin protease activity blockade – biochemical, quenched peptide fluorescence, cherry-pick, selectivity assay for Rce1 protease inhibitor project, dose response (AID 488789).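 Note: more negative means stronger trypsin inhibition.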 As to conditions: porcine trypsin, quenched peptide cleavage fluorescence; series mostly up to 10 µM.
Chain of Trypsin (Sus scrofa) (P00761 whole entry, looked up): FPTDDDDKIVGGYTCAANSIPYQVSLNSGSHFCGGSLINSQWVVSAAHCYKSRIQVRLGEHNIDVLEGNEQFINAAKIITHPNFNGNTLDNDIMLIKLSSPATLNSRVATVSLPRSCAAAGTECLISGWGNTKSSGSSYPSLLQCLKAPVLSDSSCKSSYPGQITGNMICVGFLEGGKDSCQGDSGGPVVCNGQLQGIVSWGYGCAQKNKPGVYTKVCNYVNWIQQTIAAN
Consider `CCCCOc1ccc(-c2cc(C(F)(F)F)c(C#N)c(SCC(=O)O)n2)cc1`, for which the molecule was called inactive.

With `N#Cc1c(OCC(=O)c2ccccc2)nc2c(c1-c1ccco1)CCc1ccccc1-2`, the outcome was inactive.

For the molecule `COc1ccc(-c2c(C)oc3c(CN4CCN(C)CC4)c(O)ccc3c2=O)cc1`, the call was inactive.

Consider `Cc1ccccc1OC(C)C(=O)N1CCC(Cc2ccccc2)CC1` (configuration not stated), for which the outcome was inactive.

As to `COCc1cc(C)n(CC(=O)NCc2ccccc2)c(=O)c1C#N`, the call was inactive.

For `CN(C)c1cc(O)c(C(=S)Nc2ccccc2)c(N(C)C)c1`, the call was inactive.

With `Nc1nonc1-n1nnc(C(=O)N/N=C/c2ccoc2)c1CSc1ccccc1`, the result was inactive.

Take `Cc1cccc(OCCCN2C(=O)C(=O)c3cc(C)ccc32)c1`: the molecule was classed as inactive.

Consider `COCCN1C(=O)/C(=C/c2ccc(Oc3ccc([N+](=O)[O-])cn3)c(OC)c2)SC1=Nc1ccccc1`, for which the molecule was called inactive.

Consider `CC1CCN(C(=O)C2CCN(S(=O)(=O)c3ccc(-n4cnnn4)cc3)CC2)CC1`, for which the molecule was called inactive.

Turning to `Cc1cc2cc(C(=O)N3CCc4c([nH]c5ccccc45)C3c3ccccn3)ccc2o1` (configuration not stated), the outcome was inactive.

Consider `COc1cc2ccccc2cc1C(=O)N(CCN(C)C)c1nc2ccc(C)cc2s1`, for which the molecule was classed as inactive.

In the case of `COC(C/C=C/[C@H](O)[C@H](C)OCc1ccccc1)OC`, the molecule was classed as inactive.

`CCN(CC)CCCN(Cc1cc2cc3c(cc2[nH]c1=O)OCO3)C(=S)NCCCN(C)C`: the result was inactive.

With `Cc1ccc(S(=O)(=O)Nc2ccccc2C(=O)NCC2CCCO2)cc1` (configuration not stated), the result was inactive.

In the case of `COC(=O)c1nc(N)sc1-c1ccc(Cl)c(Cl)c1`, the call was inactive.

As for `COc1ccc(Cn2c(N)c(S(=O)(=O)c3cccs3)c3nc4ccccc4nc32)cc1`, the call was inactive.

For `CC1=NN(c2ccccc2)C(=O)/C1=C\c1ccc(Br)s1`, the result was inactive.

`Cc1ccc2c(C)c(C(=O)N(Cc3ccc(F)cc3)C3CCS(=O)(=O)C3)oc2c1` (configuration not stated): the outcome was inactive.

For the molecule `COc1ccc(OCC(=O)NS(=O)(=O)c2ccc(Cl)cc2)cc1`, the result was inactive.

On to `CCOc1cccc(-c2c(C(=O)N/N=C/c3cccs3)nnn2-c2nonc2N)c1`, for which the molecule was classed as inactive.

For `C/C(CC(=O)NCc1ccco1)=N\NC(=O)c1ccc([N+](=O)[O-])cc1Cl`, the result was inactive.

For `Clc1ccc(CN2CCc3c([nH]c4ccccc34)C2)cc1Cl`, the call was inactive.

For `O=C(NCCc1c[nH]c2ccccc12)OCCSS(=O)(=O)O`, the outcome was inactive.

Consider `Cc1ccc(SCc2c(C(=O)N/N=C/c3ccccc3)nnn2-c2nonc2N)cc1`, for which the molecule was classed as inactive.

Take `O=C(c1cnc2n(c1=O)CCS2)N1CCN(C(c2ccccc2)c2ccc(Cl)cc2)CC1` (configuration not stated): the result was inactive.

With `Cc1ccc(-c2c(C(=O)N/N=C/c3cccc(Cl)c3)nnn2-c2nonc2N)cc1`, the molecule was classed as inactive.

Regarding `COCCNc1nc(N)c([N+](=O)[O-])c(N2CCCCCC2)n1`, the molecule was called inactive.

Regarding `N#CC(C#N)=C1NC(N)=C(C#N)C(c2ccccc2)=C1C#N`, the call was inactive.

As to `CC(C)N1CCN(Cc2ccc(OCc3ccccc3)cc2)CC1CCO` (configuration not stated), the molecule was called inactive.

On to `Cc1cc(N)c2cc(NC(=O)/C=C/c3ccccc3Cl)ccc2n1`, for which the molecule was called inactive.

Turning to `Nc1nnnn1/N=C/c1ccccc1OCc1ccc(Cl)cc1Cl`, the molecule was called inactive.

`CCn1cc(C(=O)N[C@H](C)c2ccccc2)c(=O)c2cc(F)c(N3CCN(C)CC3)cc21`: the result was inactive.

As for `O=C(Nc1sc2c(c1C(=O)c1ccc(Cl)cc1)CCCC2)c1cccnc1`, the molecule was called inactive.

As for `CC(C)C(NC(=O)c1ccco1)C(=O)NCC(c1ccco1)N1CCCCC1` (configuration not stated), the result was inactive.

As to `Nc1nnnn1/N=C/c1cccc(OCc2ccccc2Cl)c1`, the call was inactive.

`COc1cccc(-c2cc(C(F)(F)F)n3ncc(S(=O)(=O)c4ccccc4)c3n2)c1`: the call was inactive.

Source of the values: PubChem BioAssay AID488789 (Broad Institute, 2010).
